Unmarked numbers belong to inactive results. Inconclusive results are not listed. Active and inactive are the calls of the source. Unless noted, calls come from the whole dose curve.

Test [1] is described as follows: Nuclear factor erythroid 2-related factor 2/antioxidant responsive element (Nrf2/ARE) small molecule agonists: qHTS cell viability counter screen in human keratinocytes (AID 1919968; active = well fitted curve in the direction sought with a large enough effect in the repeat runs; an effect the other way counts as inactive or inconclusive; note: nearly all actives have a fitted effect of over 55% in size). In short, it runs like this: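 Measured as CellTiter-Fluor fluorescence, this readout tracks cytotoxicity in the same wells as the ARE-luciferase screen. HaCaT reporter cells (1,500/well) received compounds after a 5 h pre-incubation and were exposed for 23 h.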

Test [2] in a line: Nuclear factor erythroid 2-related factor 2/antioxidant responsive element (Nrf2/ARE) small molecule agonists: luciferase reporter gene qHTS assay in human keratinocytes (AID 1919969). Note: nearly all actives have a fitted effect of over 35% in size.
In test [3] the target is Gonadotropin-releasing hormone receptor (Homo sapiens) (UniProt P30968). The test can be described thus: Human gonadotropin-releasing hormone receptor (GnRHR) small molecule agonists, calcium flux assay in GnRHR-HEK293 cells (AID 1920063). Note: nearly all actives have a fitted effect of over 35% in size. In short, it runs like this: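 Fluorescence kinetics (480 nm excitation, 540 nm emission; 3 min, 1 s steps) report calcium mobilisation in human GnRHR-HEK293 cells in agonist mode. Dye incubation: 1 h, 37 C.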

Test [4] has as its target KiSS-1 receptor (Homo sapiens) (UniProt Q969F8). In words: Human kisspeptin (KISS1R) small molecule agonists, calcium flux assay in KISS1R-HEK293 cells (AID 1920064; active = well fitted curve in the direction sought with a large enough effect in the repeat runs; an effect the other way counts as inactive or inconclusive). In short, it runs like this:
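Measures KISS1R agonism through calcium-sensitive dye fluorescence in stably transfected HEK293 cells, read for 3 min after pin-tool compound delivery; 15-point titrations in triplicate.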
On the technique in general: A change in cytosolic calcium serves as a functional read-out for many receptors and channels.

The nature of test [5]: G protein-coupled receptor (GPCR) small molecule agonists, calcium flux assay: HEK293 wild type cell line counter screen (AID 1920065). In short, it runs like this: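 Readout: fluorescence at 480 nm excitation/540 nm emission, sampled at 1 s intervals for 3 min. Cells had been cultured 18 h, then dye-loaded 1 h at 37 C before compound or ATP addition.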
Test [6] can be described thus: p53 small molecule agonists, cell-based qHTS assay with human liver microsomes: qHTS cell viability counter screen (AID 1963579). Note: nearly all actives have a fitted effect of over 45% in size. In short, it runs like this: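 Metabolic activation used human liver microsomes and NADPH, both 0.5 mg/mL final, over 16 hours at 37 C on p53RE-bla cells (4,000/well). Cytotoxicity measured by CellTiter-Glo luminescence, 30 min at room temperature.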
For orientation: Quantitative high-throughput screening tests each substance at several concentrations.

The nature of test [7]: p53 small molecule agonists, cell-based qHTS assay: qHTS cell viability counter screen (AID 1963581). Note: nearly all actives have a fitted effect of over 45% in size. In short, it runs like this:
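In the same plates used for the p53 bla reporter, HCT-116 cells given compounds for 16 h at 37 C received CellTiter-Glo; luminescence was recorded 30 min later at room temperature.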

For test [8], the target named is 5-hydroxytryptamine receptor 2A (Homo sapiens) (UniProt P28223). The test can be described thus: 5-hydroxytryptamine receptor 2A (HTR2A) small molecule antagonists, cell-based qHTS assay (AID 1963586). Note: nearly all actives have a fitted effect of over 45% in size. In short, it runs like this:
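Antagonist-mode intracellular calcium assay: DOI (4 nM) added after 5 min compound pre-incubation at room temperature to dye-loaded HTR2A-CHO cells. Fluorescence followed for 3 min, sampled every second.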

Test [9] has the same target. The test can be described thus: 5-hydroxytryptamine receptor 2A (HTR2A) small molecule agonists, cell-based qHTS assay (AID 1963587). Note: nearly all actives have a fitted effect of over 30% in size. In short, it runs like this: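 HTR2A-CHO cells, plated 18 h at 37 C/5% CO2, dye-loaded 1 h at 37 C; compounds in DMSO added by pin tool (agonist mode). Intracellular calcium flux read as kinetic fluorescence on FDSS over 2 min at 1 s intervals.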

The target in test [10] is Muscarinic acetylcholine receptor M1 (Homo sapiens) (UniProt P11229). In words: Cholinergic receptor muscarinic 1 (CHRM1) small molecule antagonists, cell-based qHTS assay (AID 1963588). Note: nearly all actives have a fitted effect of over 40% in size. In short, it runs like this: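 CHRM1-CHO calcium-flux assay, antagonist mode. Cells were seeded 18 h, dye-loaded 1 h at 37 C and given compound for 5 min at RT, then acetylcholine was added at 50nM. FDSS fluorescence was read 3 min; 15 concentrations, three runs.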

Test [11] has the same target. The test can be described thus: Cholinergic receptor muscarinic 1 (CHRM1) small molecule agonists, cell-based qHTS assay (AID 1963589). Note: nearly all actives have a fitted effect of over 35% in size. In short, it runs like this: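 Each compound was tested at 15 concentrations across three independent runs on dye-loaded CHO cells stably expressing human CHRM1, reading intracellular calcium fluorescence kinetically at 1 sec intervals.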

Test [12] can be described thus: cAMP Responsive Elements (CRE) small molecule agonists, cell-based qHTS assay (AID 1963590). In short, it runs like this: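 Cell line: CRE-bla HEK 293T; medium DMEM/10% dialyzed FBS/0.1 mM NEAA/1 mM pyruvate/25 mM HEPES; 3 h compound exposure; beta-lactamase FRET readout after 2 h substrate loading at RT.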
Test [13] is described as follows: cAMP Responsive Elements (CRE) small molecule antagonists, cell-based qHTS assay (AID 1963591; active = well fitted inhibition curve with a large enough effect in the signal ratio in the repeat runs, not every such curve was filed as active; the % refers to the signal ratio). In short, it runs like this: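 Inhibition of NKH477-driven (0.25 uM final) CRE-beta-lactamase signal in HEK293T cells, 3 h compound exposure at 37 °C, detected by FRET substrate fluorescence.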
The target of test [14] is Beta-2 adrenergic receptor (Homo sapiens) (UniProt P07550). In words: Adrenergic beta2 receptor (ADRB2) small molecule antagonists, cell-based qHTS assay (AID 1963592). Note: series mostly up to about 92 µM; nearly all actives have a fitted effect of over 50% in size. In short, it runs like this:
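Cells (CHO, stable ADRB2 overexpression) incubated 18-20hr at 37C; compounds added from DMSO; agonist mix (1nM isoproterenol, 100uM IBMX, 25uM Ro-20-1724) added; 0.5hr RT; d2-cAMP and anti-cAMP-cryptate added; 1hr RT; 665/615 nm read.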

The target is the same in test [15]. The test can be described thus: Adrenergic beta2 receptor (ADRB2) small molecule agonists, cell-based qHTS assay (AID 1963593).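 Note: CHO cells stably overexpressing human ADRB2.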 In short, it runs like this: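 CHO cells stably over-expressing ADRB2 were plated overnight at 37C, then dosed with compounds plus a stimulation mix containing 100uM IBMX and 25uM Ro-20-1724 for 0.5hr at room temperature. cAMP was measured by HTRF competition, 1hr.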

In test [16] the target is D(2) dopamine receptor (Homo sapiens) (UniProt P14416). The test can be described thus: Dopamine D2 receptor (DRD2) small molecule agonists, cell-based qHTS assay (AID 1963594). Note: nearly all actives have a fitted effect of over 35% in size. Note: potency is the fitted concentration of half-maximal effect. In short, it runs like this:
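HEK293 cells stably expressing DRD2 were cultured 24 h at 37 C, then given Ro20-1724 (0.1 mM final) and compounds for 10 min at room temperature. NKH477 (200nM) was then added for 30 min. cAMP was read by HTRF.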

The target is the same in test [17]. The test can be described thus: Dopamine D2 receptor (DRD2) small molecule antagonists, cell-based qHTS assay (AID 1963595; active = well fitted inhibition curve with a large enough effect in the signal ratio in the repeat runs, with a control signal flat; the % refers to the signal ratio). In short, it runs like this: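 HEK293 cells stably expressing DRD2 were preincubated with 0.1 mM Ro20-1724, then with compound for 10 min at room temperature. Cells were stimulated with 200 nM NKH477 plus 12 nM quinpirole for 30 min, and cAMP was read by HTRF.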

A short description of test [18]: p53 small molecule agonists, cell-based qHTS assay with rat liver microsomes: qHTS cell viability counter screen (AID 1963580). Note: nearly all actives have a fitted effect of over 45% in size. In short, it runs like this: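 p53RE-bla HCT-116 cells (4,000/well) rested 5 h at 37 C, then given Tox21 compounds in DMSO with rat liver microsomes (0.5 mg/mL final) plus NADPH (0.5 mg/mL final) for 16 h at 37 C. Viability read by CellTiter-Glo luminescence after 30 min at room temperature.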
% is set by controls: 0 for no effect and ±100 for the full control effect.

Sequence of 5-hydroxytryptamine receptor 2A (Homo sapiens) (P28223 whole entry, looked up): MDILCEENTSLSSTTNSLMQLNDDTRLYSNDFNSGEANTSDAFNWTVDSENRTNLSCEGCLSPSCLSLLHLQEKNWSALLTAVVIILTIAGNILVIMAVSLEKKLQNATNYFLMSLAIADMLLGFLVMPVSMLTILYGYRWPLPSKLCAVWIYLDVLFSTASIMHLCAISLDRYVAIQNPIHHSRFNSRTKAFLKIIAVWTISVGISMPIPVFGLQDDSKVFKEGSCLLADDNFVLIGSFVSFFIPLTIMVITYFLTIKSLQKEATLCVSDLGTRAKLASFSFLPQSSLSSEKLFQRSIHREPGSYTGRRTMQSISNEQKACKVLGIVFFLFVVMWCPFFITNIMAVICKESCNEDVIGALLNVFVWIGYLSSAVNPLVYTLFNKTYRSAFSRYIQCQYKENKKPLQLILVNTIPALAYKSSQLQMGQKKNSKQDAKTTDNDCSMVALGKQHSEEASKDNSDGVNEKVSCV
Sequence of Muscarinic acetylcholine receptor M1 (Homo sapiens) (P11229 whole entry, looked up): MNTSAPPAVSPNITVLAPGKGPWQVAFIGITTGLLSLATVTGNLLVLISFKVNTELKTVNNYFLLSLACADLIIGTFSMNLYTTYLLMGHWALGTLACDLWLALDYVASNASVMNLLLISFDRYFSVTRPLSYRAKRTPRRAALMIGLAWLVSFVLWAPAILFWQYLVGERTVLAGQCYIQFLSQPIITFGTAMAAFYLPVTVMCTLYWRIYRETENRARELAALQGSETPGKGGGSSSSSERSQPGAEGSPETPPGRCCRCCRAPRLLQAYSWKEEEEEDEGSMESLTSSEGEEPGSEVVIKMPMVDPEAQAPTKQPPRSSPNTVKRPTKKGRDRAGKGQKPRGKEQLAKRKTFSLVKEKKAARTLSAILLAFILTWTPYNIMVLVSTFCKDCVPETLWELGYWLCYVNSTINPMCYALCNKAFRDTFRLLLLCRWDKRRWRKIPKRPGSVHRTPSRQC
Sequence of Gonadotropin-releasing hormone receptor (Homo sapiens) (P30968 whole entry, looked up): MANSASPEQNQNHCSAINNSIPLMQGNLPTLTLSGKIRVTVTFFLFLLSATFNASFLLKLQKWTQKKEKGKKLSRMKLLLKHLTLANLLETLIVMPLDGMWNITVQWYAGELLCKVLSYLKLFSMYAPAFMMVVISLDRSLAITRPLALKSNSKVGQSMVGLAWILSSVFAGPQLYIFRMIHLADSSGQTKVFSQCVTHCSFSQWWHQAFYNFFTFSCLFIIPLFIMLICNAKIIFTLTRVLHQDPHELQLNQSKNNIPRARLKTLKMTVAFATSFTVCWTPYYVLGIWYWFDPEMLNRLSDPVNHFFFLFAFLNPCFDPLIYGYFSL
Sequence of Beta-2 adrenergic receptor (Homo sapiens) (P07550 whole entry, looked up): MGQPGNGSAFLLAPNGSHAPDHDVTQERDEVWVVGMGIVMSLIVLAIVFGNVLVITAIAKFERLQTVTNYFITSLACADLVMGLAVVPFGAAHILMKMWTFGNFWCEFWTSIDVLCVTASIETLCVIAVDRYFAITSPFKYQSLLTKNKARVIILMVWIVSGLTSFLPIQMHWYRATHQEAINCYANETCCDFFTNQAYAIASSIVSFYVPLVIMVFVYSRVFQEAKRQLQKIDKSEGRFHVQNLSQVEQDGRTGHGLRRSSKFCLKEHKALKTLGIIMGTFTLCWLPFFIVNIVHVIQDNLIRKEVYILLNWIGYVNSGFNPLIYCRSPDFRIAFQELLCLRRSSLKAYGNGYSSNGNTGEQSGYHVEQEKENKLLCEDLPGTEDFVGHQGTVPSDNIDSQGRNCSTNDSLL
Sequence of KiSS-1 receptor (Homo sapiens) (Q969F8 whole entry, looked up): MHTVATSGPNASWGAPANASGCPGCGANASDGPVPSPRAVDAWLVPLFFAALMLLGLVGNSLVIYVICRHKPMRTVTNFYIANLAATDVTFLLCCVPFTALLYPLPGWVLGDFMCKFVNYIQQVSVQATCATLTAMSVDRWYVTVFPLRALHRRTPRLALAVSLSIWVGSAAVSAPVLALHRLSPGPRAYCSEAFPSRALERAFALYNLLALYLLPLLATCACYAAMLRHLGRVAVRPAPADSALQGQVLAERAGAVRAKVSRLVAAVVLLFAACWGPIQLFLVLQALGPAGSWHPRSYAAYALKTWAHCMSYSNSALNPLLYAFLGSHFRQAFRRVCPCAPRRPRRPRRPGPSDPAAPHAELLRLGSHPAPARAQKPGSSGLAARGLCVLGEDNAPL
Sequence of D(2) dopamine receptor (Homo sapiens) (P14416 whole entry, looked up): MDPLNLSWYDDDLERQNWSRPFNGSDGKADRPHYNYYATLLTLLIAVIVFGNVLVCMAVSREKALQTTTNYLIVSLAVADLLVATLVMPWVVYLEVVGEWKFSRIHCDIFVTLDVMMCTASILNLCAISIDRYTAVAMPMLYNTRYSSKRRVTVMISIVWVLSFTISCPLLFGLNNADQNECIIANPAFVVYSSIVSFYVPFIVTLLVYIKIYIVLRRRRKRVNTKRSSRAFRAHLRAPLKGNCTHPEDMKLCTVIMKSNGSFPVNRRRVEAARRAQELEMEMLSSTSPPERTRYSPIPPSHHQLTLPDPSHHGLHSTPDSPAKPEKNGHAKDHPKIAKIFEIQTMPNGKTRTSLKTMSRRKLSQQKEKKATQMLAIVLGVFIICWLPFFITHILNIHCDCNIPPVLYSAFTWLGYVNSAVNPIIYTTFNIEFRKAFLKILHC

In the case of `CCOCC(C)O` (configuration not stated), the Potency result in test [1], in test [2], in test [3], in test [4], in test [5] and in test [6] was “inactive” in each case. Also, the Potency result in [7], in test [8], in test [9], in [10], in [11] and in test [12] was “inactive” each time. In addition, the Potency entry in [13], in [14], in [15], in [16] and in [17] was “inactive” throughout.
Regarding `NCCNC(=O)c1ccc(Cl)cn1`, the Potency entry in test [1], in test [2], in test [3], in [4], in test [5] and in [6] was “inactive” each time. The Potency entry in test [18], in test [8], in test [10], in test [11], in [13] and in [14] was “inactive” each time. The Potency entry in test [15], in test [16] and in test [17] was “inactive” in each case.
Regarding `Cc1[nH]c(C)c(Cl)c(=O)c1Cl`, the figures for the activity change, negative = cytotoxicity in test [1], in test [6] and in test [7] were 5.34% [at 19 µM], -0.426% [at 13.5 µM] and 15.4% [at 13.5 µM], respectively. The activity, positive = activation in test [2] is 3.75% [at 19 µM]. Moreover, the activity change in test [3] was -0.0007% [at 11.8 µM, hits give high values]. The activation in test [4] is -1.04% [at 15.8 µM]; in test [5], -1.57% [at 11.8 µM]; in test [9], -10% [at 15.9 µM]; in test [11], 0.215% [at 15.8 µM]; in test [12], -0.819% [at 19 µM]; in test [15], 13.3% [at 19 µM]. Besides, the activation in test [16] was -3.57% [at 19 µM]. In addition, the activity, negative = inhibition in test [8] was 81.1% [at 12.7 µM]; in [10], 9.6% [at 12.6 µM]. In addition, the activity change, negative = inhibition in test [14] was -0.0462% [at 19 µM]; in [17], 7.52% [at 18.9 µM].
Turning to `CC(C)[C@H]1CC[C@H](C)C[C@@H]1O`, the Potency result in test [1], in test [2], in [3], in test [4], in [5] and in test [6] was “inactive” each time. Further, the Potency result in test [18], in test [8], in test [10], in [11], in [12] and in [13] was “inactive” in each case. In addition, the Potency result in test [14], in [15] and in test [17] was “inactive” throughout. Also, the Potency in test [16] was 57.9 µM (active).
As for `Cc1c(O)cccc1O`, the Potency result in test [1], in test [2], in test [3], in test [4], in test [5] and in test [6] was “inactive” throughout. Moreover, the Potency entry in test [7], in [8], in test [9], in test [10], in [11] and in [12] was “inactive” throughout. The Potency entry in test [13], in test [14], in [15], in test [16] and in test [17] was “inactive” in each case.
Turning to `CC(C)NCC(O)c1cc(O)cc(O)c1` (configuration not stated), the Potency result in test [1], in [2], in test [3], in test [4], in test [5] and in [6] was “inactive” each time. Further, the Potency result in [18], in test [8], in test [9], in [10], in test [11] and in test [14] was “inactive” each time. The Potency result in test [16] and in [17] was “inactive” in each case.
`CCCc1ccc(OC)cc1`: the Potency result in test [1], in test [2], in test [3], in test [4], in test [5] and in [6] was “inactive” in each case. Moreover, the Potency result in test [7], in test [8], in [9], in [11], in test [12] and in test [13] was “inactive” each time. The Potency entry in test [14], in test [15], in test [16] and in [17] was “inactive” throughout.
Take `CCOc1ccc2[nH]cc(C(=O)NCc3ccccc3)c(=O)c2n1`: the Potency entry in test [1], in test [2], in [3], in test [4], in test [5] and in [6] was “inactive” throughout. For the same compound, the Potency entry in test [7], in test [8], in test [9], in [10], in test [11] and in test [14] was “inactive” throughout. In addition, the Potency entry in test [15], in [16] and in test [17] was “inactive” throughout.
Take `N#CCCN(CCO)CCO`: the Potency result in [1], in [2], in [3], in test [4], in test [5] and in [6] was “inactive” throughout. Further, the Potency entry in test [18], in test [9], in test [10], in test [11], in test [12] and in test [13] was “inactive” throughout. The Potency result in test [14], in [16] and in [17] was “inactive” throughout.
Take `CNC(=O)C(c1ccccc1)c1ccccc1`: the Potency entry in test [1], in [2], in test [3], in test [4], in [5] and in test [6] was “inactive” each time. For the same compound, the Potency result in test [7], in [8], in test [9], in [10], in test [11] and in test [12] was “inactive” throughout. Further, the Potency entry in test [14], in test [16] and in [17] was “inactive” each time.
For `CCN1C=CN(C)C1C` (configuration not stated), the Potency result in test [1], in test [2], in test [3], in test [4], in test [5] and in [6] was “inactive” in each case. In addition, the Potency entry in test [7], in [8], in test [9], in test [10], in [11] and in test [13] was “inactive” throughout. Besides, the Potency entry in [14], in test [16] and in test [17] was “inactive” throughout.
Take `CCCCOCC(C)OCC(C)O` (configuration not stated): the Potency entry in test [1], in [2], in test [3], in test [4], in [5] and in test [6] was “inactive” each time. The Potency result in test [7], in test [8], in test [9], in test [10], in test [11] and in test [12] was “inactive” throughout. In addition, the Potency result in test [13], in test [14], in test [16] and in test [17] was “inactive” each time.
In the case of `O=C(O)CNC(=O)c1ccccc1`, the Potency entry in [1], in [2], in [3], in [4], in test [5] and in test [18] was “inactive” in each case. Besides, the Potency result in test [7], in test [9], in test [10], in test [11], in [12] and in [13] was “inactive” in each case. Moreover, the Potency entry in test [14], in [16] and in [17] was “inactive” in each case.
